Experimental findings from PubChem BioAssay (NCI) are described below.

The panel holds about 83,000 compounds, 20% with a hit somewhere; the sample as a whole holds those more often.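 Percent growth is the endpoint: 0 to 100 indicates growth inhibition (40 means 60% inhibition), 0 means no net growth, and negative values indicate cell death.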 Unmarked numbers belong to inactive results. The source made the active and inactive calls.

The experiment deals with NCI/ADR-RES ovarian. Briefly: NCI-60 one-dose screen, 48 h (100 = growth as untreated, 0 = no growth, -100 = all killed). As to conditions: 10 µM unless noted. As to the method:
Growth inhibition of the NCI/ADR-RES human […] tumor cell line is measured as a screen for anti-cancer activity. Cells are grown in 96 well plates and exposed to the test compound for 48 hours. Compounds are tested at a single concentration, which is 10^-5 M for most compounds. The reported endpoint is percent growth (GI% or GIPRCNT), where numbers from 0 - 100% represent growth inhibition, and numbers from -100% - 0 represent cell death. For example, a value of 40 represents 60% growth inhibition. A value of 0 means no net growth occurred over the course of the experiment. A value of -40 indicates 40% of cells at the beginning of the experiment died by the end of the experiment. A value of -100 means all cells are dead at the end of the experiment.
NCI-60 Human Tumor Cell Lines Screen was performed using the standard one-dose NCI protocol, which is described in more detail at https://dtp.cancer.gov/discovery_development/nci-60/default.htm.
Compounds with GIPRCNT values below 10 were considered active. Activity score was based on GIPRCNT using the following formula: […]
Score is 0 for GIPRCNT values of 100 or above, 50 for GIPRCNT values of 0, and 100 for GIPRCNT values of -100.
As to `Cn1cc(-c2ccc3c(Nc4cccc(NC(=O)Nc5cccc(F)c5)c4)ncnc3c2)cn1`, the growth was 78%.
For `Cc1c(C)c2c(c(C)c1OC(=O)CCC(=O)[O-])CCC(C)(CCCCCCCCCCC[P+](c1ccccc1)(c1ccccc1)c1ccccc1)O2` (stereo not given), the growth was 74.3%.
In the case of `CC(C)(C)c1ccc(C(=O)Nc2sc3c(c2C#N)CCC(=O)C3)cc1` it was 9.31% (active); in that of `CCCNNC(=O)c1ccc(CNC(=O)/C=C/c2ccccc2)cc1`, 21% [2.5 µM]; in that of `c1ccc(-c2cn3nc(-c4c[nH]c5ccccc45)sc3n2)cc1`, 84.3%.
Then `O=C1/C(=C/c2cccc(Br)c2)COc2ccc(O)c(O)c21`, with 7.25% (active); and `O=CN1N=C(c2cccc(Nc3ccncc3)c2)CC1c1ccc2c(c1)OCO2` (stereo not given), with 101%; and `COc1ccccc1-c1nc2ccc3[nH]ncc3c2c2c1CCCC2`, with 80.6%.
For `O=C1/C(=C/c2ccccc2)COc2ccc(O)cc21`, the growth was 104%.
On to `O=C1NCCN1/N=C/c1c(Cl)n(Cc2ccc(Cl)cc2)c2ccccc12`, for which the growth is 90.8%.
As to `COc1ccc(C(=O)/C=C/c2ccc(Cl)cc2)cc1S(N)(=O)=O`, the growth is 74.9%.
With `Cc1cc(C(=O)Nc2cc(Nc3ncccc3-c3ncnc4nc[nH]c34)ccc2F)cc(C(C)(C)C#N)c1`, the growth was 49.9%.
For the compound `O=C(c1ccccc1)[C@@H](c1ccccc1)[C@]1(O)C(=O)Nc2ccccc21`, the growth was 102%.
Consider `Cc1ccc(Nc2cc(N)nc(N)n2)cc1`, for which the growth was 95%.
In the case of `C#Cc1c(I)n(C2OC(CO[Si](C)(C)C(C)(C)C)C3OC(C)(C)OC32)c(=O)[nH]c1=O` (stereo not given) it was 89.6%; in that of `O=C(CN1C(=O)NC2NC(=O)NC21)N/N=C/c1cccc([N+](=O)[O-])c1` (stereo not given), 101%.
`CCCCC1=C(Br)C(=O)c2ncccc2C1=O`: the growth is 96.8%.
Take `COC1CC(O)C2=C(CC3C(/C(C)=C\CC=C(C)C)CCC3(C)O2)C1=O` (stereo not given): the growth is 103%.
Turning to `O=S(=O)(Nc1ccc(Br)cc1)c1ccc(-c2cnc(C3CC3)o2)cc1`, the growth is -2.19% (active).
As to `CCCn1cnc2c(c1=N)C(c1ccc(Cl)cc1)c1sc3c(F)cccc3c1O2` (stereo not given), the growth was 80.7%.
`C=CC(=O)NCc1cccc(Nc2ncc(Br)c(NCCCNC(=O)C3CCC3)n2)c1`: the growth is 35.8%.
Consider `COC(=O)CCc1c(/C=C2\N=C(c3ccc[nH]3)C=C2OC)[nH]c(C)c1C(=O)OCc1ccccc1`, for which the growth was 9.4% (active).
In the case of `CCCC[N+]1(C)CCN=C1Cc1ccccc1` (stereo not given) it was 107%.
As to `Brc1ccc(-c2nn(-c3ccccc3)cc2-c2nn[nH]n2)s1`, the growth was 103%.
`O=C(O)CCCN1C(=O)CSC1=S`: the growth was 103%.
In the case of `O=C(/C=C/c1ccco1)c1ccc(Nc2ccnc3cc(Cl)ccc23)cc1` it was 73.9%; in that of `CN1CCN(Cc2ccc(NC(=O)c3cncc(C#Cc4c(N)ncc5cc(F)ccc45)c3)cc2C(F)(F)F)CC1`, 10.3%; in that of `Cn1cc(-c2ccc3occ(-c4cccc(-c5ccncc5)c4)c3n2)cn1`, 4.84% (active).
Turning to `CCOc1ccccc1NC(=O)CCC(=O)OC`, the growth was 113%.
Take `CCOC(=O)C1=C(c2ccccc2)N=C2SC=C(c3cccc([N+](=O)[O-])c3)N2C1c1ccc(O)cc1` (stereo not given): the growth was 99.3%.
As for `CN1CCN(CC(=O)N(C)c2ccc(N=C(c3ccccc3)c3c(O)[nH]c4ccc([N+](=O)[O-])cc34)cc2)CC1`, the growth is 90.8%.
In the case of `COc1cccc(/C=C2\CCc3ccccc3C2=O)c1` it was 71.4%; in that of `O=C(O)/C=C\C(=O)Nc1ccc2c(c1)Cc1cc(F)ccc1-2`, 102%.
With `Cc1ccc(C2(C)NC(=O)N(CC(=O)Nc3cccc(C)c3)C2=O)cc1` (stereo not given), the growth is 94.8%.
For the compound `O=c1ccc2c(ccc3ncccc32)o1`, the growth was 106%.
Take `C#C[C@]1(O)CC[C@H]2[C@@H]3CC=C4c5sc(-c6cccc(C)c6)nc5CC[C@]4(C)[C@H]3CC[C@@]21C`: the growth was 80.9%.
In the case of `COC(CCP(=O)(c1ccccc1)c1ccccc1)(C(=O)c1ccccc1)c1ccccc1` (stereo not given), the growth is 57.7%.
Regarding `CCN=c1sc2c(n1NC(=O)c1cc3ccc1CCc1ccc(cc1)CC3)C(=O)c1ccccc1C2=O`, the growth was -22.8% (active).
Regarding `CN1CCN(Cc2ccc(NC(=O)c3cc(C#Cc4cnc(N)c5ncccc45)n(C)n3)cc2C(F)(F)F)CC1`, the growth was 96%.
Take `Cc1nn(C)c2ncnc(Nc3ccccc3Br)c12`: the growth is 107%.
